# Only some compounds are listed: those with a hit (about 0.92% of all), similar ones and a draw of the others.
# FadD28 FP inh: M. tuberculosis FadD28 bisubstrate binding inhibition | actives 0.22% (n = 360,000) | FadD28 bisubstrate probe binding, fluorescence polarization | AID 588549 | inhibition, % at 12.5 µM; in the data active = inhibition above about 8.5%, passing the limit was not always enough; inconclusive = no clear call, values can overlap the other calls
# Mtb UGM inh: inhibitors of M. tuberculosis UDP-galactopyranose mutase; inhibition, % at 10 µM; actives 0.06% (n = 320,000); purified UGM, fluorescence polarization probe displacement; AID 504406; P9WIQ1; in the data active = inhibition above about 10%, passing the limit was not always enough; inconclusive = no clear call, values can overlap the other calls
# Mtb hypoxia rep: Mtb hypoxia fluorescent reporter inhibition; M. tuberculosis hypoxia-regulated fluorescent reporter, fluorescence; fluorescence inhibition, % (test concentration not listed); AID 1159583; actives 0.1% (n = 300,000); in the data active = fluorescence inhibition mostly above about 23%, no sharp cut-off; inactive = mostly below about 17%
# RecA intein inh: blocks M. tuberculosis RecA intein splicing. cell-free RecA intein splicing, fluorescence. inhibition, % (no concentration beside the values). actives 0.75% (n = 290,000). AID 2221; in the data active = inhibition above about 30%; inconclusive = no clear call, values can overlap the other calls;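 note: 0% = vehicle wells and 100% = reference inhibitor control wells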
# Rv3671c protease: Rv3671c (M. tuberculosis) protease inhibition; P9WHR9; inhibition, % at 5.96 µM; actives 0.048% (n = 320,000); in the data active = inhibition above about 38%;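 note: extracellular domain of Rv3671c used as enzyme; 0% = enzyme with DMSO and 100% = no enzyme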
# Target sequence (P9WHR9 whole entry, looked up, the tested form may be a part): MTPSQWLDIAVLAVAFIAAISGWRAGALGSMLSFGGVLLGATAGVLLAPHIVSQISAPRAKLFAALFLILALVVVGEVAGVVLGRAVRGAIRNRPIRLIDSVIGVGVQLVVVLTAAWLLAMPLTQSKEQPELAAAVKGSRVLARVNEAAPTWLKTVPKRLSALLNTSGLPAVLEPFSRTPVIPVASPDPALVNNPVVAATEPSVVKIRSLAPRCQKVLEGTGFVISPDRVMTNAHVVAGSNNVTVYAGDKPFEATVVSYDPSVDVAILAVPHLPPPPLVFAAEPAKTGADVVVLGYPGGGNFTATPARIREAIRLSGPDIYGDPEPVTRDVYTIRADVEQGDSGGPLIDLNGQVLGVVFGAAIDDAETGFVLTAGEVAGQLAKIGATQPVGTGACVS
# * hit, by the source's call; ? = inconclusive; / = no result given.
SMILES,FadD28 FP inh,Mtb UGM inh,Mtb hypoxia rep,RecA intein inh,Rv3671c protease
Cc1cc(C)c(Nc2cc(S(=O)(=O)O)c(N)c3c2C(=O)c2ccccc2C3=O)c(C)c1,64.5*,-2.0,17.2,/,44.4*
NS(=O)(=O)c1ccc(N=Nc2c(O)c(C(=O)O)cc3ccccc23)cc1,4.7,3.6,20.8,-8.7,-0.3
O=C(CSCc1ccc(Cl)cc1)Nc1ccccc1O,-1.7,-3.4,64.6*,3.8,4.1
CC1=C(C#N)C2C(C1=NO)C2(C)C (stereo not given),/,/,0.9,/,/
COc1ccccc1Oc1nc(C)c(C(C)=O)cc1C#N,-2.0,-0.1,2.0,0.5,-0.8
CC(=NNC(=O)Cc1cccn1C)c1cccs1,/,/,-4.2,/,/
Cc1[nH]nc2c1C1(CCOC1C)C(C#N)=C(N)O2 (stereo not given),0.6,-9.0,14.4,-1.1,0.3
CCCCCCCC/C=C\CCCCCCCC(=O)NCCO,14.8*,4.7,/,/,-2.2
COC(=O)N1C(=O)[C@](c2ccccc2)(C(C)C)N1C(=O)OC,-3.8,3.2,13.2,-0.7,-2.5
CC(=NNc1nnc(-c2ccccc2)c(-c2ccccc2)n1)c1cccc([N+](=O)[O-])c1,/,/,-1.3,/,/
O=C(Nc1ccc2nc3n(c(=O)c2c1)CCCCC3)c1cc([N+](=O)[O-])ccc1F,-0.7,0.6,/,26.4,-11.4
O=C(NC(=S)NNC(=O)c1cnccn1)c1ccc(Cl)cc1,-0.1,5.6,35.0*,5.7,2.6
CC(C)(C)c1ccc(C(=O)Cn2cnnc2C#N)cc1,2.0,-0.3,8.7,33.6*,-11.6
Cc1cn2c(N)c(C=C3C=C(Cl)C(=O)C(Cl)=C3)c(=O)nc2s1,14.6*,/,-4.4,/,/
Cc1ccsc1C=C(C(=O)c1ccc(OC(C)C)cc1)c1nc2ccccc2o1,/,/,-3.3,/,/
COc1ccc(C2C(C(C)=O)=C(C)N=c3s/c(=C\c4cc(C)n(C)c4C)c(=O)n32)c(OC)c1 (stereo not given),11.7*,-12.9,/,-1.2,-17.8
N#Cc1cc([N+](=O)[O-])ccc1NC(=O)COC(=O)CCC1CCCCC1,/,-2.1,/,59.9*,-8.9
Cc1noc(C)c1CSCC(=O)Oc1ccc(N(C)S(=O)(=O)c2ccccc2)cc1,-0.3,2.6,-5.2,38.1*,8.3
COC(=O)C1=C(c2ccc(F)cc2F)CC2CCC1N2C(=O)NC1Cc2ccccc2C1 (stereo not given),/,/,9.8,/,/
Cc1ccc(NC2=CC(=NS(=O)(=O)c3cccs3)c3ccccc3C2=O)cc1C,/,/,-0.5,/,/
Cc1ccc(CSCCNC(=O)c2ccc(Cl)c(S(=O)(=O)N3CCOCC3)c2)cc1,33.7*,3.6,5.7,3.4,-16.6
CCOC1OC(C(=O)N2CCN(Cc3ccccc3)CC2)=CC(c2ccc(Br)cc2)C1CCCO (stereo not given),/,/,-2.7,/,/
O=C1C2C3C=CC(C3)C2C(=O)N1n1cnnc1 (stereo not given),/,/,-0.8,/,/
CCOC(=O)C1(C(N)=O)OC1(c1ccc(Cl)cc1)c1ccccc1Cl (stereo not given),-2.0,/,18.2,/,/
COCc1cc(C)nc2sc(C(=O)Nc3ccccc3F)c(N)c12,-1.4,-0.4,15.0,/,4.5
SMILES,FadD28 FP inh,Mtb UGM inh,Mtb hypoxia rep,RecA intein inh,Rv3671c protease
Cc1ccc(C(=O)COC(=O)c2cccc(NC(=O)c3ccc([N+](=O)[O-])cc3[N+](=O)[O-])c2)cc1,?,-4.2,40.6*,2.7,-8.9
CC1(C)CCC[C@@]2(C)CC=C(C(=O)O)[C@@H]3C[C@]312,9.1*,1.4,/,1.4,0.7
O=S(=O)(c1ccc(Nc2ccc(-c3ccc4c(c3)OCCO4)nn2)cc1)N1CCCC1,11.4*,-3.0,-0.2,4.3,-63.9
COc1ccc(CN(C(=O)CSc2nnc(-c3ccccc3C)o2)c2ccc(F)cc2)cc1,0.4,2.3,/,40.1*,-11.2
O=C(OCCN1C(=O)c2cccc3c(N4CCOCC4)ccc(c23)C1=O)c1ccc(Cl)cc1Cl,-4.2,22.9*,9.2,-58.1,-33.0
COc1cc(C(=O)NN=Cc2cccc(Oc3ccccc3)c2)ccc1O,/,/,3.8,/,/
O=C(C1=CC(c2csc3ccccc23)CC(OCCCCO)O1)N1CCN(Cc2ccc3c(c2)OCO3)CC1 (stereo not given),/,/,12.4,/,/
COc1ccc(C2C=C(c3cccs3)Nc3nc(CCCO)nn32)cc1 (stereo not given),/,28.6*,/,/,-5.2
COc1ccc(NS(=O)(=O)c2cccc(NC(=NS(=O)(=O)c3ccccc3)c3ccc(F)cc3)c2)cc1,/,/,8.1,/,/
CC(=NNC(=O)Cc1cc(=O)[nH][nH]1)c1ccc([N+](=O)[O-])cc1,/,/,15.4,/,/
O=C(O)c1cccc(NC(=S)NN=Cc2cccnc2)c1,/,/,2.0,/,/
Cc1ccc(NC(=O)/C(C#N)=C/c2ccc(C)s2)c(C)c1,3.3,13.3*,13.3,-1.2,-19.6
CSc1nc(O)c(Nc2cccc(Cl)c2)c(=O)[nH]1,-0.6,1.1,/,76.1*,0.9
O=C1C2ON(c3ccccc3)C(c3ccccn3)C2C(=O)N1c1ccc(Br)cc1 (stereo not given),13.2*,1.4,18.2,-0.4,-4.1
COc1ccccc1N1N=C(C(=O)c2ccccc2)C2C(=O)N(c3ccc(Br)cc3)C(=O)C21 (stereo not given),-3.9,30.8*,2.9,-224.6,0.8
Cc1cc(C(=O)c2ccc(Cl)cc2)c(NC(=O)CCl)s1,-3.8,-2.8,17.9,33.5*,-13.7
COc1ccc(NC(=O)CON=CC(=O)Nc2ccc(C)cc2)c(OC)c1,-3.7,-1.1,25.8*,/,1.0
COc1cc(NCc2ccccc2O)c2ncccc2c1,12.0*,/,-5.0,0.8,/
C=C1CCN(C(Cc2ccccc2)C(=O)NCCCc2ccccc2)S(=O)(=O)c2ccccc21 (stereo not given),/,/,18.8,/,/
COc1ccc(CCn2c(=N)c(S(=O)(=O)c3ccc(C)cc3)cc3c(=O)n4ccccc4nc32)cc1,-1.4,20.8*,2.9,-14.3,0.6
CCCn1c(=S)[nH]c2sc3c(c2c1=O)CCCC3,0.2,-0.2,6.0,-1.2,0.6
C/C(=N\NC(=O)c1ccccc1)c1cc2cc([N+](=O)[O-])ccc2oc1=O,4.2,5.1,/,/,-2.2
Cc1ccc(C)n1-c1sccc1C(=O)O,21.2*,/,-5.0,0.9,/
O=C(c1ccco1)c1coc2c1cc(O)c1ccccc12,-1.1,-2.3,13.7,45.2*,-16.9
CNC(=S)NN=Cc1c(C)nn(-c2ccc(F)cc2)c1Cl,/,/,1.4,/,/
SMILES,FadD28 FP inh,Mtb UGM inh,Mtb hypoxia rep,RecA intein inh,Rv3671c protease
CCO/C=C1/C(=O)N(c2ccc(OC)cc2)C(=O)c2ccccc21,-0.4,-1.2,11.3,2.6,-9.7
COCCN1C(=O)NC(c2cccs2)C(C(=O)OC)=C1C (stereo not given),/,/,10.4,/,/
Cc1ccc(NC(=S)N(C)Cc2cn(C)c3ccccc23)cc1,16.5*,0.7,6.3,0.7,11.4
O=C(COc1cc2oc(=O)c3c(c2cc1Cl)CCC3)Nc1cccnc1,-0.3,-1.0,-7.0,-2.1,-12.8
CCCCC(=O)N1CC=CC(c2ccc(OC)cc2)N(Cc2ccc(F)cc2)C(=O)C1Cc1ccccc1 (stereo not given),/,/,12.3,/,/
CCOC(=O)c1c(NC(=O)CCl)sc(CN(C)C)c1-c1ccccc1,-1.2,-1.6,18.0,50.0*,-0.9
